Screening results as filed in PubChem.
PL synth Enamine – animal cell phospholipid biosynthesis inhibition, Enamine screen. calls only at 10 µM. ZR-82 CHO cells, pyrene fatty acid UV survival, CellTiter Blue; peroxisome-deficient CHO-K1 mutant line; plus DGAT-1, DGAT-2 and ACAT inhibitors. hit rate 0.4% among 20,000;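 active means cell survival signal 2 SD away from solvent-only control wells, confirmed on one or two retests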;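 further: 3 h compound exposure then viability read about one day after UV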
The depositor's hits bear a star. The entries come from a sample that favours hits as a whole.

Results for Cc1[nH]c2ccccc2c1N=Nc1c(C)n(C)n(-c2ccccc2)c1=O ?
PL synth Enamine: inactive

How did O=C1Nc2ccc(Br)cc2C1(O)C(F)(F)F (stereo not given) do in these assays?
PL synth Enamine: inactive

Results for Oc1ccc2ccccc2c1N=Nc1ncn[nH]1 ?
PL synth Enamine: inactive

What do the screens show for `CCc1nn2c(=O)cc(CSc3nnnn3C)nc2s1`?
PL synth Enamine: inactive

Results for CN(C)S(=O)(=O)c1ccc(OCCSc2nnc(C3CC3)n2C2CC2)cc1 ?
PL synth Enamine: inactive

Results for Fc1ccc(NC(=S)Nc2ccc(Cl)c(C(F)(F)F)c2)cc1Cl ?
PL synth Enamine: inactive

How did Brc1ccc(-c2nc3c4ccccc4c4ccccc4c3[nH]2)s1 do in these assays?
PL synth Enamine: inactive

Results for CCOP(=O)(OCC)C1(C)N(C)c2ccc(N=Nc3ccc([N+](=O)[O-])cc3)cc2C1(C)C (stereo not given) ?
PL synth Enamine: active

Results for C(=N\Nc1ccccc1)/c1cnn(-c2ccccc2)c1 ?
PL synth Enamine: inactive

What do the screens show for `Brc1ccc(/C=N/NC2=Nc3cccc4cccc2c34)cc1`?
PL synth Enamine: inactive

How did CN1C(=O)C(=Cc2c3n(C)c4ccccc4c(-c4ccccc4)c-3c3ccccc23)C(=O)N(C)C1=O do in these assays?
PL synth Enamine: inactive

Results for O=C(NNc1ccnc2cc(Cl)ccc12)c1ccc(=O)[nH]n1 ?
PL synth Enamine: inactive

What do the screens show for `Clc1ccccc1/C=N/NC1=Nc2cccc3cccc1c23`?
PL synth Enamine: inactive

What do the screens show for `C(=NC1=NN(c2ccccc2)CC1)N1CCCCCC1`?
PL synth Enamine: inactive

What do the screens show for `CN=c1scc(-c2ccc(F)cc2)n1/N=C(\C)c1ccc(O)cc1O`?
PL synth Enamine: inactive

How did Cc1sc2ncnc(NCC(C)O)c2c1C (stereo not given) do in these assays?
PL synth Enamine: inactive

Results for C=CCN1C(=O)/C(=N\N=C\c2c[nH]c3ccccc23)c2ccccc21 ?
PL synth Enamine: active

How did C(=C(c1nc2ccccc2s1)c1nc2ccccc2s1)c1ccc(-c2ccccc2)cc1 do in these assays?
PL synth Enamine: inactive

What do the screens show for `N=C(N)N=Nc1c(O)[nH]c2ccccc12`?
PL synth Enamine: inactive

How did c1ccc2c(SCCSc3c4ccccc4nc4ccccc34)c3ccccc3nc2c1 do in these assays?
PL synth Enamine: inactive

How did Cc1nc(-c2ccc(O)cc2)no1 do in these assays?
PL synth Enamine: inactive

How did S=C(NNc1ccnc2cc(Cl)ccc12)Nc1ccc(Cl)cc1 do in these assays?
PL synth Enamine: inactive

What do the screens show for `CCOC(=O)c1c(C)[nH]c(C)c1C(=O)COC(=O)C1=COCCO1`?
PL synth Enamine: inactive

Results for Cc1cc(NC(=O)NCCN(C(C)C)C(C)C)no1 ?
PL synth Enamine: inactive

What do the screens show for `Cc1[nH]c2ccccc2c1N=Nc1ccccc1F`?
PL synth Enamine: inactive

How did Cc1cc(Sc2ncnc(N)c2[N+](=O)[O-])ncn1 do in these assays?
PL synth Enamine: active

How did O=C1Nc2ccc(Br)cc2C1=C(c1nc2ccccc2s1)c1nc2ccccc2s1 do in these assays?
PL synth Enamine: active

How did O=C(O)CC1S/C(=N\N=C\c2ccc(I)o2)NC1=O (stereo not given) do in these assays?
PL synth Enamine: inactive

What do the screens show for `CN(C)S(=O)(=O)N1CCN(c2ccc([N+](=O)[O-])c(NC3CC3)c2)CC1`?
PL synth Enamine: inactive

How did O=[N+]([O-])c1ccc(N2CCNCC2)cc1NC1C2CC3CC(C2)CC1C3 (stereo not given) do in these assays?
PL synth Enamine: active

Results for O=[N+]([O-])c1ccc(S(=O)(=O)N2CCCC(C(F)(F)F)C2)cc1 (stereo not given) ?
PL synth Enamine: inactive

What do the screens show for `c1csc(-c2nc(-n3cnnc3)c3ccccc3n2)c1`?
PL synth Enamine: inactive

What do the screens show for `Cc1cc(C)n(-c2nc(C)nc3sc4c(c23)CCCC4)n1`?
PL synth Enamine: inactive

Results for O=[N+]([O-])c1ccc(N2CCNCC2)c(S(=O)(=O)N2CCOCC2)c1 ?
PL synth Enamine: inactive

What do the screens show for `Cc1csc(SCC(=O)Nc2cc(C)on2)n1`?
PL synth Enamine: inactive

How did O=[N+]([O-])c1ccc(N=Nc2ccc(N(CCO)CC(F)(F)C(F)F)cc2)c(Cl)c1 do in these assays?
PL synth Enamine: active

What do the screens show for `Oc1c(N=Nc2ccc3c(c2)OCO3)sc2ccccc12`?
PL synth Enamine: inactive

Results for CNC(=O)NC(=O)CSc1nnc(Cc2cccs2)n1C1CC1 ?
PL synth Enamine: inactive

What do the screens show for `c1ccc(NNC2=Nc3cccc4cccc2c34)cc1`?
PL synth Enamine: active

How did c1ccc(C2=NN3C(C2)c2ccccc2OC32CCCC2)cc1 (stereo not given) do in these assays?
PL synth Enamine: inactive

How did Fc1cc(Cl)ccc1NC(=S)Nc1ccc(Cl)c(Cl)c1 do in these assays?
PL synth Enamine: active

How did Cc1cc(Sc2nc(N)ncc2[N+](=O)[O-])ncn1 do in these assays?
PL synth Enamine: inactive

How did c1ccc2cc(Sc3ncnc4sc5c(c34)CCCC5)ccc2c1 do in these assays?
PL synth Enamine: inactive

Results for CC1(C)C2CC=C(/C=N/NC(=S)NC3CCCCC3)C1C2 (stereo not given) ?
PL synth Enamine: active

How did C=CCn1sc(N)c(C(=O)OCC)c1=S do in these assays?
PL synth Enamine: active

Results for Oc1[nH]c2ccc(Br)cc2c1N=Nc1ccc(Cl)c(Cl)c1 ?
PL synth Enamine: inactive

What do the screens show for `O=P1(Nc2ccc(NP3(=O)C=C(c4ccccc4)OC(c4ccccc4)=C3)cc2)C=C(c2ccccc2)OC(c2ccccc2)=C1`?
PL synth Enamine: inactive

What do the screens show for `CC1C/C(=N\NC(=O)C(N)=O)CC(C)(C)C1` (stereo not given)?
PL synth Enamine: inactive

Results for Clc1ccccc1NN=C1c2ccccc2-c2ccccc21 ?
PL synth Enamine: inactive

What do the screens show for `C(=C(c1nc2ccccc2s1)c1nc2ccccc2s1)c1cccs1`?
PL synth Enamine: inactive

Results for CCN(CC)P(/C=C1/N(C)c2ccccc2C1(C)C)(=Nc1ccc(C)cc1C)c1ccccc1 (stereo not given) ?
PL synth Enamine: active

How did CCOC(=O)c1c(N=CN(C)C)sc(C(=O)OC)c1C do in these assays?
PL synth Enamine: inactive

What do the screens show for `C=CCN=c1scc(-c2cc3ccccc3o2)n1/N=C/c1ccccc1Br`?
PL synth Enamine: inactive

How did O=c1[nH]c(=S)[nH]c2ccccc12 do in these assays?
PL synth Enamine: inactive

What do the screens show for `Oc1ccc(N=Nc2ccc3c(c2)OCCO3)c2ncccc12`?
PL synth Enamine: inactive

What do the screens show for `O=S(=O)(Nc1ccc(Br)cc1F)c1ccc2c(c1)OCCO2`?
PL synth Enamine: inactive

What do the screens show for `Fc1ccc(NC(=S)Nc2ccc(Cl)c(Cl)c2)cc1Cl`?
PL synth Enamine: inactive

What do the screens show for `S=C(N/N=C/c1cccs1)NC1CCCCC1`?
PL synth Enamine: active

How did CN=c1scc(-c2ccccc2F)n1/N=C/c1ccccc1 do in these assays?
PL synth Enamine: inactive

What do the screens show for `Nc1[nH]c(=O)[nH]c(=O)c1N=Nc1ccc2c(c1)OCCO2`?
PL synth Enamine: inactive

Results for ClC1(Cl)CC1CNc1ncnc2sccc12 (stereo not given) ?
PL synth Enamine: active
